A selection: hits, their analogues and other compounds. The true share with any hit is near 4.1%.
697 NFkB inh: inhibitors of PMA/ionomycin-induced NF-kB reporter, 697 cells, primary screen, B-cell NF-kB inhibitor project, cell-based, luminescence, uHTS | 697 B-cell NF-kB luciferase reporter, 16 h | inhibition, % at 4 µM | 330,000 tested, 0.33% active; in the data active = inhibition above about 35%
Mdm2-MdmX inh: inhibitors of human Mdm2-MdmX association, primary screen, cell-based, luminescence, split luciferase, SaOS-2, uHTS; SaOS-2 split-luciferase Mdm2/MdmX complementation; inhibition, % at 8 µM; 330,000 tested, 3% active;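 active = inhibition of at least 50% at 8 µM in the primary screen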
Gli-Sufu antag: Gli-Sufu pathway antagonists, primary screen, luciferase luminescence, Sufu-KO-LIGHT cells, uHTS; Sufu-KO-LIGHT fibroblasts, Gli luciferase reporter luminescence; inhibition, % at 5 µM; 340,000 tested, 0.74% active; AID 588413, 2011;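 active = inhibition above about 55%, limit read from the data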
KLF5 inhibitor: KLF5 expression inhibitors, primary screen, DLD-1 cells, luminescence. DLD-1 KLF5 promoter-luciferase reporter. inhibition, % at 5 µM. 290,000 tested, 0.23% active. AID 1700, 2009;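 active = inhibition above a per-plate limit of that plate's mean compound inhibition plus 3 SD, cut at about 60% in these data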;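 also: higher means less KLF5 promoter-driven luciferase light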
Jurkat NFkB inh: inhibitors of induced NF-kB luciferase reporter, primary screen, TCR NF-kB activation inhibitor project, cell-based, luminescence, uHTS; Jurkat, PMA/ionomycin-induced NF-kB luciferase reporter; inhibition, % at 4 µM; 330,000 tested, 0.53% active; in the data active = inhibition above about 50%
aSyn UTR inh: MLPCN primary screen, SNCA 5' untranslated region; alpha-synuclein 5'UTR reporter, inhibitor activity; inhibition, % (tested at 7.5 µM); 300,000 tested, 0.82% active; AID 1813, 2009; in the data active = inhibition above about 60%;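 also: H4 neuroglioblastoma cells stably carrying SNCA 5'UTR luciferase fusion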
Mdm2-MdmX conf: Mdm2-MdmX complex disruptors, retested hits, confirmation, luminescence, single concentration; shares compounds with Mdm2-MdmX inh; Mdm2-MdmX binding, luminescent assay; inhibition, % at 8 µM; 10,000 tested, 55% active; in the data active = inhibition above about 40%
FLuc counter: full-length luciferase signal inhibition, confirmation, counter-screen for Mdm2/MdmX interaction inhibitor project, cell-based, single concentration, SaOS-2; shares compounds with Mdm2-MdmX inh; SaOS-2 full-length luciferase counterscreen, luminescence; inhibition, % at 8 µM; 6,200 tested, 77% active; AID 504607, 2011;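 active = mean inhibition at 8 µM reaching about 37%, which flags the compound as non-specific, limit read from the data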;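 also: p53-null SaOS-2 cells with luciferase driven by a doxycycline-inducible promoter; compound on cells about two nights before reading with doxycycline added after day one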
Large screens that a line does not name were inactive (follow-up assays come after a bar, where shown).

C[C@H](CO)N1C[C@H](C)[C@H](CN(C)S(=O)(=O)c2cn(C)cn2)Oc2ccc(NC(=O)Nc3ccc(C(F)(F)F)cc3)cc2CC1=O	none (no result: KLF5 inhibitor, aSyn UTR inh)
COCCOC(=O)C1=C(C)NC(C)=C(C(=O)OC(C)C)C1c1cccc([N+](=O)[O-])c1 (stereo not given)	none
O=C(Nc1cccc(-c2cn3ccccc3n2)c1)c1cccc(Cl)c1	Mdm2-MdmX inh 74.6 | Mdm2-MdmX conf inactive
COc1ccc(CNc2ncnc3sccc23)cc1OC	none
O=C(Nc1ccccc1)Nc1ccc(Br)cc1F	none
C=C(C)[C@@H]1CC[C@]2(C(=O)O)CC[C@]3(C)[C@H](CC[C@@H]4[C@@]5(C)CC[C@H](O)C(C)(C)[C@@H]5CC[C@]43C)[C@@H]12	Mdm2-MdmX inh 55 (no result: KLF5 inhibitor) | Mdm2-MdmX conf inactive
CCN(C[C@H]1N[C@@](CC)(C(=O)OC)[C@H]2C(=O)N(Cc3ccccc3)C(=O)[C@@H]12)S(=O)(=O)c1ccc(-c2ccccc2)cc1	Mdm2-MdmX inh 80 (no result: KLF5 inhibitor, aSyn UTR inh) | Mdm2-MdmX conf 79 | FLuc counter inactive
Cc1ccn2c(Nc3ccccc3C)c(-c3ccccn3)nc2c1	Mdm2-MdmX inh 85 | Mdm2-MdmX conf 52 | FLuc counter inactive
Cc1cccc(NC(=O)C(C)OC(=O)c2ccccc2NS(=O)(=O)c2cc(C)c(C)c([N+](=O)[O-])c2)c1 (stereo not given)	Mdm2-MdmX inh 61.5 | Mdm2-MdmX conf inactive
O=C(NCc1cccnc1)NC(=O)c1ccc(Cl)cc1	none
COc1cc(OC)c(OC)cc1CCC(C)NCCC(c1ccccc1)c1ccccc1 (stereo not given)	Mdm2-MdmX inh 63.8 | Mdm2-MdmX conf 50.2 | FLuc counter 59.5
CCn1c(-c2ccc(C)cc2)nn(CC(=O)NCCc2ccccc2)c1=S	Mdm2-MdmX inh 51 | Mdm2-MdmX conf 55 | FLuc counter inactive
COc1cc(C(=O)c2ccc3c(c2)OCO3)cc(OC)c1OC	none (no result: 697 NFkB inh, Mdm2-MdmX inh, KLF5 inhibitor, Jurkat NFkB inh, aSyn UTR inh)
Cc1ccc(SCc2ccc(C(=O)NCc3cccnc3)cc2)cc1	none
COc1ccc(CC(=O)Nc2cc(S(=O)(=O)Nc3ccc(OC)cc3)ccc2OC)cc1	none (no result: KLF5 inhibitor, aSyn UTR inh)
CCc1ccc(N(C(=O)c2csnn2)C(C(=O)NC(C)(C)CC)c2cccnc2)cc1 (stereo not given)	none
CC[n+]1c(/C=C(\C)SC)sc2ccccc21	none
CCCNC(=O)c1ccc(N2CCC3(CC2)CC(c2ccccc2)=NO3)c(NC(=O)c2ccccc2)c1	aSyn UTR inh inconclusive
CCOc1ccc(NC(=O)CN2C(=O)CSC2=O)cc1	none
Cc1cc(C)c2c(c1)/C(=c1/sc3n(c1=O)CN(c1ccccc1)CN=3)C(=O)N2	Mdm2-MdmX inh 57 | Mdm2-MdmX conf inactive
Nc1cc(=O)nc(SCC(=O)Nc2ccccc2Cl)n1-c1ccccc1	none
O=C(Nc1ccc2c(c1)OCO2)c1cc(-c2ccc(O)cc2)on1	Mdm2-MdmX inh 83.7 | Mdm2-MdmX conf inactive
CN(C)CCCN(C(=O)CCSc1ccccc1)c1nc2cc3c(cc2s1)OCO3	Mdm2-MdmX inh 53.1 | Mdm2-MdmX conf inactive
COc1cc([N+](=O)[O-])ccc1NC(=O)CCCOc1cc(C)ccc1C	none
CC(C)(C)OC(=O)[C@H](Cc1ccccc1)NC(=O)c1[nH]cnc1C(=O)Nc1cccc(Cl)c1	Mdm2-MdmX inh 70.1 (no result: KLF5 inhibitor) | Mdm2-MdmX conf inactive
COc1cccc(OCC(O)CN2CCC(CN3C(=O)c4cccc5cccc(c45)C3=O)CC2)c1 (stereo not given)	none
CCC(C)c1ccc2oc(-c3ccc(NC(=O)Cn4cnc5c(=O)n(C)c(=O)n(C)c54)cc3)nc2c1 (stereo not given)	Mdm2-MdmX inh 50.4 | Mdm2-MdmX conf 61.2 | FLuc counter 146.9
Cc1ccc(NC(=O)CN2C(=O)N/C(=C\c3ccco3)C2=O)cc1	none (no result: KLF5 inhibitor, aSyn UTR inh)
Cn1nc(C(=O)NNC(=O)Cc2ccc(S(=O)(=O)N3CCOCC3)s2)c2ccccc2c1=O	none (no result: 697 NFkB inh, Mdm2-MdmX inh, KLF5 inhibitor, Jurkat NFkB inh, aSyn UTR inh)
CCC(=O)NC(C)c1cc(Cl)c2cccnc2c1O (stereo not given)	none (no result: KLF5 inhibitor, aSyn UTR inh)
CCN(C[C@H]1N[C@@](CC)(C(=O)OC)[C@H]2C(=O)N(C)C(=O)[C@@H]12)C(=O)COC	none (no result: KLF5 inhibitor, aSyn UTR inh)
NC(=O)c1ccc(N=Nc2c(-c3ccccc3)[nH]n(-c3ccccc3)c2=O)cc1	Mdm2-MdmX inh 93 (no result: Gli-Sufu antag) | Mdm2-MdmX conf 85 | FLuc counter 108
COc1ccc(COCC(O)CN2CCC(CN3C(=O)c4cccc5cccc(c45)C3=O)CC2)cc1OC (stereo not given)	none
Nc1nnnn1/N=C/c1ccccc1OCc1ccc(Cl)cc1Cl	none
COC1(OC)C(/C=C/c2ccc(C)cc2)C(C#N)(C#N)C1(OC)OC (stereo not given)	Mdm2-MdmX inh 85.2 | Mdm2-MdmX conf 43.0 | FLuc counter inactive
Cc1cc(Br)ccc1NC(=O)c1sc2ncnc(N3CCN(c4ccccn4)CC3)c2c1C	Mdm2-MdmX inh 59 | Mdm2-MdmX conf 49 | FLuc counter 59
CNS(=O)(=O)/C=C/c1ccccc1	none
O=C(c1ccc(Cl)cc1)C(CN1CCCCC1)c1ccccc1 (stereo not given)	Mdm2-MdmX inh 94.2 | Mdm2-MdmX conf 55.0 | FLuc counter 42.4
COc1cc(-c2cc(-c3ccc(F)cc3)nc(N)c2C#N)ccc1O	Mdm2-MdmX inh 71.3 | Mdm2-MdmX conf 52.0 | FLuc counter 55.9
CCOc1ccc(C(C(=O)NC2CCCCC2)N(C(=O)Cc2cccs2)c2ccc(-n3cnnn3)c(OC)c2)cc1 (stereo not given)	none
Cc1ccc(SCCC(=O)N/N=C/c2ccccc2O)cc1	Mdm2-MdmX inh 52.0 | Mdm2-MdmX conf 43.8 | FLuc counter 46.8
CCCCN(c1ccccc1)c1ncnc(N)c1[N+](=O)[O-]	Mdm2-MdmX inh 55 | Mdm2-MdmX conf 83 | FLuc counter 52
CCN1CCN(CCNC(=O)c2ccc3c(c2)N(Cc2ccc(F)cc2)C(=O)/C(=C/c2ccccc2)S3)CC1	Mdm2-MdmX inh 96 | Mdm2-MdmX conf 74 | FLuc counter inactive
CN(c1cccc(NC(=O)CN(c2ccc(C34CC5CC(CC(C5)C3)C4)cc2)S(C)(=O)=O)c1)S(C)(=O)=O	Mdm2-MdmX inh 76 | Mdm2-MdmX conf 54 | FLuc counter 78
Clc1nc(-c2ccccn2)nc2scc(-c3ccccc3)c12	Mdm2-MdmX inh 57.3 | Mdm2-MdmX conf inactive
O=C(N/N=C/C=C/c1ccc2c(c1)OCO2)C(O)c1ccccc1 (stereo not given)	none
O=S(=O)(/C=C/c1ccccc1)Oc1ccccc1	Mdm2-MdmX inh 75.8 | Mdm2-MdmX conf 50.5 | FLuc counter 77.8

Screening results as filed in PubChem.
